This is a sample that favours compounds with a hit; in the whole collection about 4.2% have one here.
USP7 inh = blocks human USP7 ubiquitin-rhodamine cleavage. Q93009. purified USP7, Ub-rhodamine cleavage fluorescence. inhibition, % at 20 µM. actives 0.3% (n = 47,000). AID 1645854
USP28 inh = blocks human USP28 ubiquitin-rhodamine cleavage. Q96RU2. purified USP28, Ub-rhodamine cleavage fluorescence, 30 min. inhibition, % at 25 µM. actives 3% (n = 47,000)
Target sequence (Q96RU2 whole entry, looked up): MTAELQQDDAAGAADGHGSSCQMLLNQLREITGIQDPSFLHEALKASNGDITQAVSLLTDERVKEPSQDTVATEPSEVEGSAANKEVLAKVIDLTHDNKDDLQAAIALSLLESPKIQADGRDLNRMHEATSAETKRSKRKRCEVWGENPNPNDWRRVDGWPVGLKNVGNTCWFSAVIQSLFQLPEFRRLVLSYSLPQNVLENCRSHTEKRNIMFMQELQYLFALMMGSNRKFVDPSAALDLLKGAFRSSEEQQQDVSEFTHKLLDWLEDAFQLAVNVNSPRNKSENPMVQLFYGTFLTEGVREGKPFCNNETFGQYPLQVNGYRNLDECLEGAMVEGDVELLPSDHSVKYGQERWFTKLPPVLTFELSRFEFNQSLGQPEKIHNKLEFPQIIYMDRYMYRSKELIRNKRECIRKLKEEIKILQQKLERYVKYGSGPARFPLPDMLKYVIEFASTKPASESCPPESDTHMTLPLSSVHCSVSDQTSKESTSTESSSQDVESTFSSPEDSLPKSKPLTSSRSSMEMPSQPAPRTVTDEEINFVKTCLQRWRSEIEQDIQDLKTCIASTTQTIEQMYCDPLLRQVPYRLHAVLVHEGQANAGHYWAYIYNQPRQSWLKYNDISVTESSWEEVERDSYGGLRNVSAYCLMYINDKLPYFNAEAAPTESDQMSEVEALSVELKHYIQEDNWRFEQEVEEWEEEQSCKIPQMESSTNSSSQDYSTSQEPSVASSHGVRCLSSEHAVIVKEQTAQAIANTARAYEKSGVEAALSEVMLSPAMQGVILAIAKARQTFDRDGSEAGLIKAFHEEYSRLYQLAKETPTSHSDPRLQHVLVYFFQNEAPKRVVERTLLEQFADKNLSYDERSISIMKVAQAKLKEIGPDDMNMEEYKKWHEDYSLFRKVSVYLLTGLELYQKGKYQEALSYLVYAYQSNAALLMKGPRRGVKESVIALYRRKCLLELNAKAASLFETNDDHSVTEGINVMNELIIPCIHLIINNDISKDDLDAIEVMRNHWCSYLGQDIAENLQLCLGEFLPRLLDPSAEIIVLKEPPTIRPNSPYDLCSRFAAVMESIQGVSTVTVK
UCHL1 block = blocks human UCHL1 ubiquitin-rhodamine cleavage; P09936; purified UCHL1, Ub-rhodamine cleavage fluorescence; inhibition, % at 20 µM; actives 0.2% (n = 47,000)
OTUD3 inh = blocks human OTUD3 ubiquitin-rhodamine cleavage | Q5T2D3 | purified OTUD3, Ub-rhodamine fluorescence, 2 h | inhibition, % at 25 µM | actives 0.7% (n = 47,000)
USP10 block = human USP10 deubiquitinase inhibition. actives 1.1% (n = 47,000). inhibition, % at 20 µM. purified USP10, Ub-rhodamine fluorescence, 60 min. AID 1645856
* = called active by the depositor; nt = no result shown. No stated cut-off is given here; in the data, active means inhibition above about 30%; inactive means the rest.

SMILES	USP7 inh	USP28 inh	UCHL1 block	OTUD3 inh	USP10 block
COc1ccc(-c2ccccc2)cc1[C@H]1C[C@@H](NC(C)=O)[C@@H]2CCC[C@H]2O1	-19.8	5.6	3.6	-3.9	2.4
Clc1cc(-c2nc(-c3cccc(-c4ccn[nH]4)c3)no2)ccn1	6.1	1.0	3.4	-2.2	0.5
CCCCc1nc2sc3c(SCC(N)=O)ncnc3c2c2c1CCC2	3.8	36.3*	2.5	12.0	2.1
O=C(c1cnc2[nH][nH]c(=O)c2c1)c1cc(Cl)cc(Cl)c1O	78.9*	55.4*	61.9*	71.2*	86.5*
O=C(COC(=O)c1ccc(NS(=O)(=O)c2ccc3c(c2)OCCO3)cc1)NCc1ccc(Cl)cc1	9.1	74.5*	7.0	-18.1	24.2
Cc1nc2cc(NC(=O)C3CN(C(=O)c4cnccn4)C3)ccc2s1	-1.4	53.8*	-0.6	-1.5	-0.1
COc1ccc(NC(=O)Cn2c(C)cc(=O)n3nc(-c4cccc(C)c4)nc23)cc1	22.2	3.0	1.0	-28.7	46.6*
Cc1cc2c3c([nH]c2cc1S(=O)(=O)NCc1ccc2c(c1)OCO2)CCCC3=O	-3.1	30.9*	3.9	12.6	0.1
O=C(NCCCc1nc2ccccc2n1Cc1c(Cl)cccc1Cl)c1ccco1	-30.1	47.0*	1.0	28.2	4.6
C(=C\c1ccccc1)/CSc1nnc(-c2ccco2)o1	-24.5	32.0*	-0.5	9.6	4.5
COc1cc(C2C3=C(CC(c4ccco4)CC3=O)Nc3ccccc3N2C(=O)c2ccccc2)cc(OC)c1OC (stereo not given)	5.7	3.4	5.1	12.7	0.7
O=C(Nc1ccccc1C(=O)O)c1ccc(CSCc2ccccc2)cc1	-34.0	31.2*	5.9	20.6	51.1*
CCN(C(=O)Cc1ccccc1OC)c1nc2c(s1)CCc1occc1-2	-26.2	18.4	-24.6	21.0	-12.6
CCOc1ccc(NCc2nc3ccccc3n2Cc2ccccc2)cc1	-32.4	11.5	3.4	3.5	2.4
CC(C)CN1C[C@H]2CCN(Cc3ccccc3)CC[C@H]2S1(=O)=O	-2.5	-5.7	0.3	-1.4	0.9
Cc1onc(-c2ccccc2)c1C(=O)NCc1ccc(F)cc1F	-43.0	7.1	3.0	7.1	1.4
O=C(COC(=O)C1(c2ccccc2F)CCCC1)Nc1ccc2c(c1)OCO2	9.4	20.6	8.5	19.9	16.4
CC(C(N)C(=O)NC(C(=O)O)C1OC(n2ccc(=O)[nH]c2=O)C(O)C1O)C(O)c1ccc(O)cn1 (stereo not given) (tested in a mixture with another compound)	-63.3	-138.4	-64.7	-120.9	-11.7
O=[N+]([O-])c1cccc(-c2nc3c4cnn(-c5cccc(Cl)c5)c4ncn3n2)c1	-2.2	-7.1	-7.2	0.5	2.5
COc1cccc(C(=O)COC(=O)c2cc(=O)[nH]c3ccccc23)c1	5.5	0.2	1.4	0.0	-1.0
COc1cc2ncc(S(=O)(=O)c3ccc(C)cc3)c(Nc3ccc(F)cc3)c2cc1OC	8.7	46.7*	10.2	-2.5	7.4
O=C(CCCCn1c(=O)c2ccccc2n(CC(=O)NCCC2=CCCCC2)c1=O)NCc1ccco1	-23.6	-3.1	0.0	7.8	-0.2
Cc1ccc(F)cc1NC(=O)CCCc1c[nH]c2ccccc12	-38.5	7.6	3.9	-0.3	1.1
CCc1nnc(C(=O)Nc2ccc(C(=O)NCc3ccc(OC(C)C)cc3)cc2)s1	10.9	9.6	3.6	3.1	37.8*
CCOC(=O)c1csc(NC(=O)c2ccccc2Br)n1	-4.4	41.4*	-1.4	-9.8	2.8
SMILES	USP7 inh	USP28 inh	UCHL1 block	OTUD3 inh	USP10 block
O=c1ccc(-c2noc(CCc3c[nH]c4ccccc34)n2)c[nH]1	-76.7	42.4*	-14.9	-24.6	-5.9
O=C(COc1ncnc2sc3c(c12)CCCC3)Nc1ccc2c(c1)OCO2	10.8	-21.4	-1.0	-15.5	31.2*
Cc1cnc(C(=O)N2CCC[C@@H]3NC(=O)c4ccccc4OCC/C=C/C[C@@H]32)cn1	0.9	45.0*	2.4	8.9	-0.2
COc1cccc(/C=C/C(=O)Nc2ccc(C)c(Cl)c2)c1	-93.3	64.8*	5.6	16.2	11.2
CCCCCCCc1cc(O)cc(OC(=O)c2c(CCCCCCC)cc(O)cc2O[C@H]2O[C@H](C(O)CO)[C@@H](O)[C@@H]2O)c1 (stereo not given in full)	-3.8	83.0*	14.8	0.0	12.1
CCc1ccc(NC(=O)CSc2nc(-c3ccccc3C)nc3cc(=O)[nH]n23)cc1	3.7	-5.9	0.9	-0.2	23.9
Cc1cc(=O)n2c(n1)NC(N1CCN(c3ccccc3)CC1)=NC2c1cccnc1 (stereo not given)	4.2	12.1	-0.2	4.1	-0.8
